According to PubChem BioAssay (NCI):
The panel holds about 79,000 compounds, 15% with a hit somewhere; the sample as a whole holds those more often. Active and inactive are the calls of the source. Rule as the data show it: active = growth inhibition above about 70%; inactive = the rest.

Legend:
[1] = NCI Yeast Anticancer Drug Screen. Data for the rad52 strain (AID 147);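 also: 0% = growth of vehicle-treated control cultures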; conditions: S. cerevisiae rad52 mutant growth inhibition, active compounds read high
In short: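 DNA repair-defective yeast; compound exposure; growth scored against vehicle controls.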

[2] = NCI Yeast Anticancer Drug Screen. Data for the wt1 strain (AID 149);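 also: 0% = growth of vehicle-treated wt1 cultures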; conditions: S. cerevisiae wt1 strain (SPY 50644) growth inhibition, active compounds read high
In short: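 wt1 strain grown with compound or vehicle; inhibition taken from the growth difference.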

[3] = NCI Yeast Anticancer Drug Screen. Data for the rad50EPP+ strain (AID 151);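 also: 0% = growth of vehicle-treated control cultures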; conditions: S. cerevisiae rad50 mutant strain, active compounds read high
In short: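 rad50EPP+ yeast treated with test compounds. Readout: growth vs vehicle control.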

[4] = NCI Yeast Anticancer Drug Screen. Data for the mgt1 strain (AID 153); conditions: S. cerevisiae mgt1 mutant growth inhibition, active compounds read high
In short: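 Growth inhibition relative to vehicle controls was scored for the mgt1 yeast strain after compound exposure.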

[5] = NCI Yeast Anticancer Drug Screen. Data for the rad50 strain (AID 155);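 also: 0% = growth of vehicle-only cultures of the same strain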; conditions: S. cerevisiae rad50 strain growth inhibition, active compounds read high
In short: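 DNA repair mutant yeast, compound exposure, growth read-out; inhibition is taken relative to vehicle.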

[6] = NCI Yeast Anticancer Drug Screen. Data for the mec2-1 strain (AID 157); conditions: S. cerevisiae mec2-1 strain, active compounds read high
In short: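 Growth inhibition is read against vehicle-treated controls after compound exposure of the mec2-1 yeast strain, which is defective in DNA damage repair or cell cycle control.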

[7] = NCI Yeast Anticancer Drug Screen. Data for the rad14 strain (AID 159);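 also: 0% = growth of vehicle-treated control cultures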; conditions: S. cerevisiae rad14 strain growth inhibition, active compounds read high
In short: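 DNA repair-defective yeast, compound-exposed; % growth inhibition derived by comparison with vehicle-treated controls.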

[8] = NCI Yeast Anticancer Drug Screen. Data for the sgs1 mgt1 strain (AID 161);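 also: 0% = growth of cultures given vehicle only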; conditions: S. cerevisiae sgs1 mgt1 strain, active compounds read high
In short: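 Percent growth inhibition was derived by comparing compound-exposed mutant yeast with vehicle-exposed cultures. The strain carries alterations in DNA damage repair.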

[9] = NCI Yeast Anticancer Drug Screen. Data for the CLN2oe strain (AID 163);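 also: 0% = growth of vehicle-only control cultures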; conditions: S. cerevisiae CLN2oe strain, active compounds read high
In short: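 Compound-treated yeast; growth vs vehicle ctrl = % inhibition. Genetically altered strain (cell-cycle control).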

[10] = NCI Yeast Anticancer Drug Screen. Data for the cln2 rad14 strain (AID 165);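 also: 0% = growth equal to vehicle treated cultures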; conditions: S. cerevisiae cln2 rad14 strain, active compounds read high
In short: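 Growth inhibition, relative to vehicle-treated controls, is the read-out. The test organism is a yeast strain with defined genetic alterations, cln2 rad14.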

[11] = NCI Yeast Anticancer Drug Screen. Data for the bub3 strain (AID 167); conditions: S. cerevisiae bub3 mutant strain, active compounds read high
In short: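 In this screen, a yeast mutant lacking normal mitotic checkpoint function is challenged with compound. Relative growth versus vehicle gives the inhibition value.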

[12] = NCI Yeast Anticancer Drug Screen. Data for the wt2 strain (AID 169);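 also: 0% = growth of vehicle-treated yeast cultures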; conditions: S. cerevisiae wt2 strain growth inhibition, active compounds read high
In short: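 Compound exposure of yeast; growth compared with vehicle controls; inhibition reported.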

[13] = NCI Yeast Anticancer Drug Screen. Data for the mlh1 strain (AID 171);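 also: 0% = growth of vehicle-treated control cultures of the same strain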; conditions: S. cerevisiae mlh1 strain growth inhibition, active compounds read high
In short: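 Compounds are applied to a genetically altered yeast strain, and its growth is compared with that of vehicle-treated cultures to give percent inhibition.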

[14] = NCI Yeast Anticancer Drug Screen. Data for the sgs1 strain (AID 173);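 also: 0% = growth of vehicle-only control cultures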; conditions: S. cerevisiae sgs1 mutant, active compounds read high
In short: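 Compounds applied to genetically altered yeast; growth compared with vehicle-treated cultures to give % inhibition.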

[15] = NCI Yeast Anticancer Drug Screen. Data for the mlh1 rad18 strain (AID 175); conditions: S. cerevisiae mlh1 rad18 strain growth inhibition, active compounds read high
In short: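 Cells of a genetically altered yeast strain, deficient in DNA damage repair, were treated with compound. Their growth was then compared with that of vehicle-treated cultures to give inhibition.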

[16] = NCI Yeast Anticancer Drug Screen. Data for the rad18 strain (AID 177); conditions: S. cerevisiae rad18 mutant growth inhibition, active compounds read high
In short: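 Compounds are applied to a repair-deficient yeast strain, and growth is compared with that of vehicle-treated cultures to give percent inhibition.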

[17] = at 5.0 µM (retest, dose inferred, filed as 0.5)
[18] = at 50.0 µM (retest, dose inferred, filed as 5.0)

Measured: growth inhibition

O=c1[nH]c2ccccc2c2nc3ccccc3n12
active: [1]; at 33.0 µM 72% | [1]; at 100.0 µM 70% | [3]; at 33.0 µM 90% | [3]; at 100.0 µM 92% | [5]; at 11.0 µM 77% | [5]; at 33.0 µM 78% | [5]; [18] 94% | [5]; at 100.0 µM 88% | [6]; [18] 97% | [11]; [18] 74% | [15]; [18] 86%
inactive: [1]; at 1.2 µM -43% | [1]; at 3.7 µM -34% | [1]; at 11.0 µM 8% | [2]; at 1.2 µM -39% | [2]; at 3.7 µM -44% | [2]; at 11.0 µM -8% | [2]; at 33.0 µM 3% | [2]; at 100.0 µM -17% | [3]; at 1.2 µM 10% | [3]; at 3.7 µM 16% | [3]; at 11.0 µM 48% | [4]; at 1.2 µM -34% | [4]; at 3.7 µM -14% | [4]; at 11.0 µM 26% | [4]; at 33.0 µM 40% | [4]; at 100.0 µM 8% | [5]; at 1.2 µM -17% | [5]; at 3.7 µM -6% | [5]; [17] 51% | [5]; at 50.0 µM 15.6% | [6]; at 1.2 µM -48% | [6]; at 3.7 µM -50% | [6]; [17] 62% | [6]; at 11.0 µM -41% | [6]; at 33.0 µM -42% | [6]; at 50.0 µM 12.7% | [6]; at 100.0 µM 12% | [7]; at 1.2 µM -39% | [7]; at 3.7 µM -43% | [7]; at 11.0 µM -50% | [7]; at 33.0 µM 7% | [7]; at 100.0 µM -8% | [8]; [17] -17% | [8]; [18] 22% | [9]; at 1.2 µM 12% | [9]; at 3.7 µM -2% | [9]; at 11.0 µM 15% | [9]; at 33.0 µM 40% | [9]; at 100.0 µM 26% | [10]; [17] 33% | [10]; [18] 59% | [11]; at 1.2 µM -11% | [11]; at 3.7 µM 5% | [11]; [17] 45% | [11]; at 11.0 µM 11% | [11]; at 33.0 µM 60% | [11]; at 100.0 µM 42% | [12]; at 1.2 µM -53% | [12]; at 3.7 µM -47% | [12]; at 11.0 µM -47% | [12]; at 33.0 µM -15% | [12]; at 100.0 µM 26% | [13]; at 1.2 µM -40% | [13]; at 3.7 µM -22% | [13]; at 11.0 µM -14% | [13]; at 33.0 µM 38% | [13]; at 100.0 µM 37% | [14]; at 1.2 µM -43% | [14]; at 3.7 µM -58% | [14]; at 11.0 µM -64% | [14]; at 33.0 µM 23% | [14]; at 100.0 µM -14% | [15]; [17] 49% | [15]; at 50.0 µM 47.1% | [16]; at 1.2 µM -29% | [16]; at 3.7 µM -22% | [16]; at 11.0 µM -20% | [16]; at 33.0 µM 27% | [16]; at 100.0 µM 9%
